Source: PubChem BioAssay (several laboratories)
MCL1-BIM inh – MCL1-BIM-BH3 interaction inhibition (human); GST-MCL1 / FITC-Bim-BH3 fluorescence polarization; inhibition, % at 10.9 µM; actives 0.68% (n = 320,000); AID 2057;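 active = inhibition above the mean inhibition of all tested compounds plus 3 SD, set per campaign, cut at about 40% in these data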;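 note: higher means more loss of mP so more displacement of Bim peptide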
eLon inh – inhibitors of E. coli Lon protease; actives 0.42% (n = 360,000); AID 602123; inhibition, % at 7.94 µM; P0A9M0; purified E. coli Lon protease, fluorescence polarization; in the data active = inhibition above about 13%, passing the limit was not always enough
MEX-5 binding – C. elegans MEX-5 TCR-2 RNA binding activity; Q9XUB2; MEX-5/FITC-TCR2 RNA binding, fluorescence polarization; stronger effect = lower value; activity score (negative = inhibition of binding), % at 10 µM; actives 0.38% (n = 300,000); AID 1832;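 active = inhibition past about -25% in most replicates, and total fluorescence under double the plate's negative control median, limit read from the data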
EBV gp42 block – blocks Epstein-Barr virus glycoprotein 42 binding. actives 0.42% (n = 220,000). Q1HVG2. Fluorescence polarization binding assay, mP read-out. inhibition, % (tested at 21.74 µM); in the data active = inhibition above about 50%
Bcl-xL primary – inhibitors of human Bcl-xL; actives 0.7% (n = 320,000); AID 2129; inhibition, % at 10.9 µM; Q07817; GST-Bcl-xL / FITC-Bim BH3 peptide fluorescence polarization;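 active = inhibition above the mean of all tested compounds plus 3 SD, cutoff set per campaign, cut at about 30% in these data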;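 note: inhibitors lower millipolarization by displacing the labeled peptide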
Target sequence (Q07817 whole entry, looked up): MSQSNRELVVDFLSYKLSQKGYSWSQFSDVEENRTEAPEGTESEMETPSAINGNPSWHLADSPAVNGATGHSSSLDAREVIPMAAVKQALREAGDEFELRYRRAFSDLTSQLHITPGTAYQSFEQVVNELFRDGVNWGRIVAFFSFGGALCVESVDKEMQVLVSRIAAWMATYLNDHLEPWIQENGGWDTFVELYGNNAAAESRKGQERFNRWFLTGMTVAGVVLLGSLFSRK
GLD-1 RNA inh – GLD-1-TGE RNA interaction inhibition (C. elegans); Q17339; purified GLD-1 + fluorescein TGE RNA, fluorescence polarization; inhibition, % at 5.96 µM; actives 0.44% (n = 320,000);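 active = percent inhibition above a per-plate cutoff, the plate mean of test compounds plus 3 SD, cut at about 30% in these data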
Target sequence (Q17339 whole entry, looked up): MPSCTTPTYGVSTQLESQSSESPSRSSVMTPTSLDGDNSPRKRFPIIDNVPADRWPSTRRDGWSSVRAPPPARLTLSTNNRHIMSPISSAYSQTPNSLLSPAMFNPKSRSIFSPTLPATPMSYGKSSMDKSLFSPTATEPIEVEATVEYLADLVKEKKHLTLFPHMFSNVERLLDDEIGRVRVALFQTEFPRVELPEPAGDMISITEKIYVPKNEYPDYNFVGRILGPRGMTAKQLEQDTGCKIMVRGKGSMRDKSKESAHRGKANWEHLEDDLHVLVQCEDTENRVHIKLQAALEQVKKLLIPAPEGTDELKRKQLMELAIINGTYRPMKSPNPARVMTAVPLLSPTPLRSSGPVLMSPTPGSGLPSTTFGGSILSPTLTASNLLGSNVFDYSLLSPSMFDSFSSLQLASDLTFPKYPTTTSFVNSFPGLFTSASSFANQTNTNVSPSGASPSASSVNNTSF
Each line names hits and unclear results; the compound was inactive in the other large screens. Only some compounds are listed: those with a hit (about 1.4% of all), similar ones and a draw of the others.

CC1(OC(=O)c2ccco2)C(=O)C=C2C=C(c3ccsc3)OC=C2C1=O (stereo not given)	none (no result: eLon inh, EBV gp42 block)
O=C(OCc1ccc(C(=O)c2ccccc2)cc1)c1cccc(-c2nnc(-c3ccccc3)o2)c1	eLon inh 16 (no result: MEX-5 binding)
c1coc(C2Nc3cccc4cccc(c34)N2)c1	MCL1-BIM inh 58, Bcl-xL primary 51 (no result: eLon inh)
NS(=O)(=O)c1ccc(N/N=C/c2ccc(O)cc2O)c([N+](=O)[O-])c1	none
CC(=O)c1ccc(C(=O)Nc2sc3c(c2C(N)=O)CCN(Cc2ccccc2)C3)cc1	MEX-5 binding -37 (no result: EBV gp42 block)
COc1ccc(-c2csc(C(C)(O)c3cccc(F)c3)n2)cc1 (stereo not given)	none (no result: MCL1-BIM inh, MEX-5 binding, EBV gp42 block, Bcl-xL primary, GLD-1 RNA inh)
O=C(COc1ccc(Cl)cc1)NNC(=O)C(=O)NC1CCCCC1	none (no result: EBV gp42 block)
Cc1ccc(S(=O)(=O)/C(C#N)=C/c2c(N3CCN(C)CC3)nc3c(C)cccn3c2=O)cc1	Bcl-xL primary 40
CN(CCO)c1ncnc2c1sc1nc(N3CCOCC3)c3c(c12)CCC3	none (no result: MEX-5 binding)
O=S(=O)(c1cccs1)N1CN(Cc2ccc(Cl)cc2)c2nc3ccccc3nc21	none (no result: MEX-5 binding)
COc1ccc(-c2nc(N3CCN(C)CC3)sc2-c2ccc(OC)cc2)cc1	none (no result: EBV gp42 block)
Cc1nn(C)c(C)c1CN(C)C(=O)C1c2ccccc2Oc2ccccc21	MEX-5 binding -47, EBV gp42 block 81, Bcl-xL primary 31
O=C(N/N=C/c1cc(Cl)cc([N+](=O)[O-])c1O)NC12CC3CC(CC(C3)C1)C2	EBV gp42 block 52
O=C(Nc1ccc(Cl)cc1)Nc1cccc2nsnc12	Bcl-xL primary 48
COc1ccc(C2=NCCn3cccc32)c(OC)c1	none
COc1cc(/C=C2\C(C)=C(C#N)c3nc(N)c(C#N)c(C)c32)ccc1OCC(=O)O	Bcl-xL primary 34.5
CCOC(=O)C1=C(COC(=O)c2c(OC)cccc2OC)NC(=O)NC1C (stereo not given)	none (no result: EBV gp42 block)
O=C(c1ccc([N+](=O)[O-])cc1)n1nc(-c2ccccc2)nc1NCc1ccc(F)cc1	Bcl-xL primary 38
O=C(COC(=O)/C=C/c1ccc(F)cc1)NC1CCS(=O)(=O)C1 (stereo not given)	none (no result: MCL1-BIM inh, MEX-5 binding, EBV gp42 block, Bcl-xL primary, GLD-1 RNA inh)
Cc1ccc(C(=O)CSc2nc3c([nH]2)c(=O)n(C)c(=O)n3C)cc1	MEX-5 binding -30
Cc1ccccc1CS(=O)(=O)Cc1ccc(C(=O)NCc2ccccn2)o1	Bcl-xL primary 31
O=C(NC1=NCCS1)c1cccc2ccccc12	none
Cc1cc(NS(=O)(=O)c2ccccc2)ccc1NS(=O)(=O)c1ccccc1	none (no result: MCL1-BIM inh, MEX-5 binding, EBV gp42 block, Bcl-xL primary, GLD-1 RNA inh)
Cc1sc2nc3ccc(NCc4ccco4)nn3c(=O)c2c1C	Bcl-xL primary 34 (no result: MEX-5 binding)
O=C(NNc1ccccn1)C(=O)NNS(=O)(=O)c1ccc(Cl)cc1	none
Cc1ccc(N=Nc2c(N)[nH]n3c(=O)cc(-c4ccccc4)nc23)cc1	EBV gp42 block 63
Cc1ccc(C2C(C#N)=C(N)Oc3cc4c(cc32)OCO4)cc1 (stereo not given)	none
O=c1ccn(CCCBr)c(=O)[nH]1	none
COc1ccc(C(=O)OCC(=O)NC23CC4CC(CC(C4)C2)C3)c(O)c1	none (no result: MCL1-BIM inh, MEX-5 binding, EBV gp42 block, Bcl-xL primary, GLD-1 RNA inh)
Cc1cccc(OCc2nnc(SCC(=O)N(C)C3CCCCC3)o2)c1	none (no result: MCL1-BIM inh, MEX-5 binding, EBV gp42 block, Bcl-xL primary, GLD-1 RNA inh)
Cc1ccc(C(=O)C(C)OC(=O)CN2C(=O)NC3(CCCC3)C2=O)cc1C (stereo not given)	none (no result: EBV gp42 block)
COc1cc(/C=C2/CC(C)OC2=O)c([N+](=O)[O-])cc1OC (stereo not given)	none (no result: EBV gp42 block)
COC(=O)CSc1[nH]c2ccc(Br)cc2c1[N+](=O)[O-]	none
CN(C)S(=O)(=O)c1cccc(NC(=S)N/N=C/c2ccc(O)c(O)c2O)c1	MEX-5 binding -48 (no result: MCL1-BIM inh, Bcl-xL primary, GLD-1 RNA inh)
Cn1c(N)c(C(=O)CSc2nnc(C3CC3)n2-c2ccccc2)c(=O)[nH]c1=O	none (no result: MCL1-BIM inh, MEX-5 binding, EBV gp42 block, Bcl-xL primary)
COc1ccc(-c2nc(N)nc(C)c2Oc2ccccc2Br)c(O)c1	Bcl-xL primary 42.0 (no result: MEX-5 binding)
CCCCn1c(SCC(=O)Nc2nnc(C)s2)nnc1-c1ccncc1	none
O=C(O)/C(=C\c1ccc(Cl)c([N+](=O)[O-])c1)c1ccc(S(=O)(=O)N2CCCCC2)s1	none
COc1ccc(-c2nc(SCC(=O)Nc3cccc(S(N)(=O)=O)c3)n[nH]2)cc1	none (no result: MCL1-BIM inh, MEX-5 binding, EBV gp42 block, Bcl-xL primary, GLD-1 RNA inh)
C(=N\Nc1nc2ccccc2s1)/c1ccccn1	Bcl-xL primary 32 (no result: eLon inh)
CN(Cc1ccc(OC(F)F)cc1)C(=O)c1ccc2nccnc2c1	none
Cn1nccc1C(=O)Oc1ccc(/C=N/NC(=O)c2ccccc2O)cc1	none
C#CCNC(=O)C1=C[C@@H](c2ccc(C#C)cc2)C[C@@H](OCc2ccc(CO)cc2)O1	none (no result: EBV gp42 block)
O=C(COC(=O)c1ccc(NS(=O)(=O)c2cccs2)cc1)NCc1ccco1	EBV gp42 block 67
CCN(CC)c1nc2ccccc2nc1C(C#N)C(=O)NCCc1ccccc1 (stereo not given)	MEX-5 binding inconclusive, EBV gp42 block 78
Oc1ccc(N=Nc2ccccc2-c2nn[nH]n2)c(O)c1	MEX-5 binding -35, Bcl-xL primary 31 (no result: EBV gp42 block)
O=C(O)C1CC(O)CN1c1nc(Cl)ccc1[N+](=O)[O-] (stereo not given)	Bcl-xL primary 37
CCOc1cc(/C=C(\C#N)c2nc3ccccc3[nH]2)ccc1OC(C)C(=O)O (stereo not given)	MEX-5 binding -30 (no result: EBV gp42 block)
COc1ccccc1/C=C1\SC(=S)N(CCC(=O)NC2=NCCS2)C1=O	MEX-5 binding -63.1
CCOc1ccc(-c2nc(N)ncc2Oc2ccc(OC)cc2)c(O)c1	none
